From PubChem
A selection: hits, their analogues and other compounds. The true share with any hit is near 2.6%.
Cruzain inh Det = blocks cruzain activity in presence of Triton detergent; P25779; purified cruzain, Z-FR-AMC fluorescence, 0.01% Triton; Potency, µM, inactives show max response, negative = inhibition, hits mostly inhibitors; 200,000 compounds, 0.43% hits;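 note: plate controls were neutral wells for no effect and buffer without enzyme for full effect; nearly all actives have a fitted effect of over 40% in size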
Target sequence (P25779 123-467 limits assumed): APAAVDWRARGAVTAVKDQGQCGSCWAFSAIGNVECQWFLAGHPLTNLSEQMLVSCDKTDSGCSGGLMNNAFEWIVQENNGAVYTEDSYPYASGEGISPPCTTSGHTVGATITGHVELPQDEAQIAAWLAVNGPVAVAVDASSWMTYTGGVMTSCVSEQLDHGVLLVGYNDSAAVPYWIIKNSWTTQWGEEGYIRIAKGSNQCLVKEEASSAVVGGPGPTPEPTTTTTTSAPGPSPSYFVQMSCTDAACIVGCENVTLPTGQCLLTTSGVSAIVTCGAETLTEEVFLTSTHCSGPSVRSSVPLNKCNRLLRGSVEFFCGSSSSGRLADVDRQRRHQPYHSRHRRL
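Cysteine protease activity tested under reducing, mildly acidic conditions (100 mM sodium acetate pH 5.5, 5 mM DTT) plus 0.01% Triton X-100. Cruzain 1.5 nM; substrate Z-FR-AMC 2 uM; 15 min compound preincubation at room temperature.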
Cruzain inh noDet = inhibitors of Trypanosoma cruzi cruzain without detergent; P25779; AID 1476; 200,000 compounds, 2.3% hits; purified cruzain, Z-FR-AMC fluorescence, no detergent; Potency, µM, for the others: max response, negative = inhibition, hits mostly inhibitors;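 note: plate controls were enzyme without inhibitor for no effect and buffer without enzyme for full effect; nearly all actives have a fitted effect of over 40% in size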
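Purified cruzain at 1.5 nM, pre-incubated 15 min with compound at room temperature in 100 mM sodium acetate pH 5.5, 5 mM DTT, 0.00005% Triton X-100. Reaction started with 2 uM Z-FR-AMC; AMC fluorescence increase over 60 s gives rate.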
* marks the source's active call; other numbers are inactive results; u = inconclusive; ! = not active in a repeat. Calls come from the whole dose curve; as a rule, active = well fitted curve in the direction sought with a large enough effect; inconclusive = small, poorly fitted or top-dose-only effect, or another doubt; inactive = no such curve, though single readings can be large; an effect the other way counts as inactive or inconclusive. Potency is the fitted concentration of half-maximal effect.

SMILES	Cruzain inh Det	Cruzain inh noDet
Cc1cccc(NS(=O)(=O)c2ccc3[nH]c(=O)ccc3c2)c1C	-5%	-14%
CC(C)Oc1ccc(CNC(=O)c2ccc(Cn3c(=O)c4cccn4c4cccnc43)cc2)cc1	-1%	-5%
Cc1ccc2c(=O)c(C(=O)c3ccccc3)cn(CC(=O)Nc3ccc4c(c3)OCCO4)c2n1	-2%	-4%
CC1=C(C(=O)OCc2ccc3c(c2)OCO3)C(c2ccccc2)NC(=O)N1 (stereo not given)	-4%	-6%
CCOC(=O)c1ccc(N2CCN(c3ccccc3F)CC2)c(NC(=O)Nc2ccc(Cl)c(Cl)c2)c1	0%	2%
Cc1ccccc1Cn1c(=O)n(CC2CCC(C(=O)N3CCC(C)CC3)CC2)c(=O)c2sccc21 (stereo not given)	-8%	10%
Cc1cc(SCC(=O)NCc2ccc(Cl)cc2)nc(=O)[nH]1	1%	-1%
Cc1ccc(-n2ncc(C(=O)NCCN3CCc4ccccc4C3)c2C2CCN(C(=O)OC(C)(C)C)CC2)c(C)c1	-3%	-2%
COc1ccc(Cl)cc1Nc1nc(-c2sc(NC(=O)CC(C)C)nc2C)cs1	-2%	20µM*
Cc1ccc(S(=O)(=O)/N=C2/C=C(Sc3ncn[nH]3)C(=O)c3ccccc32)cc1	-7%	u
COc1nc(N)nc2c1ncn2[C@@H]1C[C@H](O)[C@@H](CO)O1	5%	-4%
COc1cc(C2Nc3cccc4cccc(c34)N2)cc(OC)c1O	-12%	-22%
CC(=O)c1ccc(S(=O)(=O)Nc2ccc(-c3cn4c(C)csc4n3)cc2)cc1	-4%	25µM*
CCOc1cc(/C=N/NC(=O)c2cc(C)[nH]n2)ccc1OC(=O)c1ccc([N+](=O)[O-])cc1	4%	-1%
CCC(CC)C(=O)N1CCc2cc(OC)c(OC)cc2C1COc1ccc2c(C)cc(=O)oc2c1 (stereo not given)	4%	-12%
COc1ccc(-c2cc(C#N)nc(Oc3ccc(Cl)cc3)n2)cc1	28µM*	25µM*
Cc1cc(/C=C(\C#N)C(=O)NCCc2c[nH]c3ccccc23)c(C)n1C	-8%	0%
CC(C)(C)c1ccc(C(=O)NCC(=O)OCC(=O)Nc2ccccc2[N+](=O)[O-])cc1	-6%	5%
NS(=O)(=O)c1ccc(CCN2C(=O)/C(=C\c3ccc(Cl)cc3)SC2=S)cc1	-2%	25µM*
CC(CNC(=O)c1cc2cc(S(=O)(=O)N3CCCCC3)ccc2n1C)c1ccccc1 (stereo not given)	-2%	-5%
CCCCNS(=O)(=O)c1ccc(C)c(-c2nnc3c4ccccc4c(C)nn23)c1	-2%	1%
CC(C)(C)C(=O)NCCc1nc2ccccc2n1CCCCOc1ccc(Cl)cc1	-12%	u
N#CCCN/N=C(/Cc1nc2ccccc2[nH]1)c1ccc(Cl)cc1	-1%	25µM*
O=C(N/N=C/c1cccc(F)c1)c1c(O)c2c([nH]c1=O)CCCC2	-3%	20µM*
Cc1nccc2c1[nH]c1ccccc12	u	40µM*!
SMILES	Cruzain inh Det	Cruzain inh noDet
C[C@@H]1C[C@H](C)CN(S(=O)(=O)c2cc(Cl)c(Oc3ccc([N+](=O)[O-])cc3Cl)c(Cl)c2)C1	2%	-2%
COc1ccc(-n2c(C)cc(C(=O)COC(=O)c3cc(NC(=O)c4cccs4)c(OC)c(OC)c3)c2C)cc1	1%	u
CC(=O)NCC(=O)OCC(=O)c1ccc(C)cc1	7%	6%
Cc1ccccc1OCCn1cc(/C=C(\C#N)C(=O)NCc2ccco2)c2ccccc21	1%	-15%
CC1CCCCN1S(=O)(=O)c1ccc(C(=O)Nc2ccccc2-c2nc3ccccc3[nH]2)cc1 (stereo not given)	-5%	u
COc1ccccc1Nc1sc(C(=O)c2ccc3c(c2)OCO3)c(N)c1S(=O)(=O)c1ccccc1	-3%	7.9µM*
CN1CCN(c2ncc3nc(-c4cc(F)cc(F)c4)c(=O)n(C)c3n2)CC1	-7%	24%
CC(=O)c1cccc(NC(=O)c2ccc(-n3c(C)nnc3C)cc2)c1	0%	-4%
Cc1nn(-c2ccccc2)c(N2CCCC2)c1/C=N/NC(=O)c1cccc(S(=O)(=O)Nc2ccc(Cl)cc2)c1	-6%	u
O=S(=O)(Nc1ccc(-c2nc3cccnc3s2)cc1)c1cccs1	-3%	13µM*
N#CCC(=N)N1CCN(c2ccccc2Cl)CC1	-3%	25µM*
COc1ccc(NC(=O)c2oc3ccccc3c2NC(=O)Cc2coc3ccc(C)cc23)cc1	-5%	25µM*
CCOc1ccc(Br)cc1S(=O)(=O)Nc1ccc(C(=O)OCC(=O)N(C)c2ccccc2)cc1	-7%	-16%
O=C(COc1ccc(Br)cc1)Nc1cc(S(=O)(=O)N2CCCCC2)ccc1N1CCCCC1	-5%	u
COc1ccc(NC(=O)C2=C(C)Nc3ncnn3C2c2ccc[nH]2)cc1 (stereo not given)	-3%	-9%
CC(=O)c1c(C)oc2ccc(NS(=O)(=O)c3ccc(C(C)C)cc3)cc12	-10%	8%
CCCCN1C(=O)c2[nH]nc(-c3ccccc3O)c2C1c1ccc(OCc2ccccc2)cc1 (stereo not given)	-2%	u
CN(C)C(=O)c1ccc(-c2ccc3ncnc(N4CCNCC4)c3c2)cc1	0%	-7%
COc1cccc(C2CC(c3cccs3)=NN2C(=O)CSc2nc3c(cnn3-c3ccc(F)cc3)c(=O)[nH]2)c1OC (stereo not given)	3.5µM*	u
Cc1ccc(N2C(=O)CC(Sc3nc(-c4ccccc4)c4cc(Cl)ccc4n3)C2=O)c(C)c1 (stereo not given)	-8%	16µM*
CCOC(=O)c1c(-c2ccccc2)oc2ccc(NS(=O)(=O)c3ccc(C)cc3C)cc12	-1%	16µM*
O=C(Nc1cccc(NC(=O)c2ccc(-c3ccc(Br)cc3)o2)c1)c1ccco1	-7%	32µM*
O=C1c2ccccc2C(Nc2cccnc2)N1Cc1ccc2c(c1)OCO2 (stereo not given)	-1%	-2%
CCOc1ccc(N2CC(=O)N(c3ccc(OCC)cc3)CC2=O)cc1	1%	-9%
CCc1ccc2c(c1)N(C[C@H](C)CN(C)C)c1ccccc1S2	-1%	0%
SMILES	Cruzain inh Det	Cruzain inh noDet
COc1cc(/C=C(\C#N)c2nc3ccccc3[nH]2)c([N+](=O)[O-])cc1OCc1ccccc1	-5%	32µM*
COc1cc(OC)c(NC(=O)c2c(C)nn(-c3ccc(C)cc3)c2-n2cccc2)cc1Cl	-1%	-10%
COc1ccc(CC(=O)NCc2nc3cccnc3n2Cc2ccc(C)cc2)cc1	0%	-14%
Cc1n[nH]c(=S)n1/N=C/c1ccccc1OCc1ccc(Cl)cc1Cl	-1%	16µM*
CCn1c2ccccc2c2cc(NC(=O)CSc3nnc(-c4cccc(F)c4)o3)ccc21	-10%	u
Cc1ccc2c(c1)NC(c1cccnc1)=NC(c1ccc(F)cc1)=N2	-4%	5%
Cc1cc(C(=O)COC(=O)CC2Sc3ccccc3NC2=O)c(C)n1-c1ccccc1 (stereo not given)	-11%	u
O=C(NCCc1ccc(Cl)cc1)c1ccc2c(c1)N(Cc1cccc(Cl)c1)C(=O)c1ccccc1S2(=O)=O	1%	10µM*
Cc1ccc(NC(=O)C(C)Sc2nc(-c3ccccc3)c(C#N)c(=O)[nH]2)c(C)c1 (stereo not given)	-4%	-12%
COc1ccccc1[C@H]1C(c2ccc(F)cc2)=NN(c2ccccc2)[C@@H]1CO	-1%	32µM*
